Source: PubChem BioAssay (several laboratories)
Most compounds without a hit are left out; they make up all but 4.1% or so of the library.
PfM18AAP inh – PfM18AAP enzyme inhibition | recombinant PfM18AAP, H-Glu-NHMec fluorogenic cleavage | inhibition, % at 7.35 µM | 290,000 compounds, 1.2% hits;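 active means inhibition above the campaign mean inhibition over all tested compounds plus 3 SD, cut at about 28% in these data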;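 further: 0% = plate median of test compound wells and 100% = 2 mM ZnCl2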
IDE act – boosts human insulin-degrading enzyme activity in HEK cells. AID 493087. activation, % at 5.96 µM. P14735. FAbeta-B cleavage, fluorescence polarization; 0% vehicle, 100% cell-free pure enzyme wells. 340,000 compounds, 0.073% hits;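 active means activation above the mean of all tested compounds plus 3 SD, set per screening campaign, cut at about 17% in these data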
PolyA inh – inhibitors of polyadenylation in S. cerevisiae | S. cerevisiae SKY197-pL101 polyadenylation reporter, beta-gal luminescence; efflux-impaired pdr1/pdr3 knockout yeast; score 100 = 6 SD above DMSO | activity score, % at 12 µM | 300,000 compounds, 0.02% hits | AID 1875;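 active means lowest replicate activity score at least 50, where 100 means six control SD above control mean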;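 further: yeast exposed to compound for 9 h at 30 °C; higher score means more reporter readthrough which indicates perturbed polyadenylation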
IDE cell inh – inhibits human insulin-degrading enzyme in HEK cells. FAbetaB cleavage, fluorescence polarization. 320,000 compounds, 0.41% hits. AID 434962. P14735. inhibition, % at 5.59 µM;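 active means percent inhibition above the average of all tested compounds plus 3 SD, set per screening campaign, cut at about 16% in these data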;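 further: IDE supplied by intact live HEK cells; FP after avidin binding of uncleaved biotin substrate so inhibition keeps polarization high; 0% = DMSO wells and 100% = 60 µM reference IDE inhibitor Ii1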
ALR inh – inhibitors of human sulfhydryl oxidase ALR. P55789. purified ALR, DTT oxidation, H2O2 HRP-luminol luminescence. inhibition, % (concentration not given with the values). 290,000 compounds, 3.8% hits. AID 485317;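 active means mean replicate inhibition above about 79%, with every replicate also reaching it, limit read from the data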
Target sequence (P55789 whole entry, looked up): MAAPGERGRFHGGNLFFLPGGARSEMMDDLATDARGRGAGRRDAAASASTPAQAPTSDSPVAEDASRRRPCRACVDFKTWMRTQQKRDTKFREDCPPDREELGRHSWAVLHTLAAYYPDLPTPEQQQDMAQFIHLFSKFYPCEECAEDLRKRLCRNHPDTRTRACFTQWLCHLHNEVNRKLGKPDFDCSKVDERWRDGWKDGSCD
CaV13 ICDI inh – Primary screen for inhibitors of IQ motif and Ca2+-dependent inactivation inhibitor domain binding in CACNA1D, Förster resonance energy transfer in living cells, …; HEK cells, CFP/YFP FRET ICDI-IQ, plate reader, 10 min; percent FRET-ratio fall versus neutral wells; inhibition, % at 12.3 µM; 340,000 compounds, 0.098% hits; AID 743397;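 active means mean replicate inhibition of at least 30% and at least 1% of replicates passing that level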;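 further: 0% = median of the neutral control wells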
IDE cell inh cf – confirmation of human insulin-degrading enzyme inhibitors in cells; shares compounds with IDE cell inh; HEK cells, FAbetaB cleavage, fluorescence polarization; inhibition, % at 5.59 µM; 1,200 compounds, 51% hits;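 active means mean inhibition across triplicate wells above the cutoff set by the earlier primary insulin-degrading enzyme screen, cut at about 16% in these data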;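 further: 0% = DMSO wells and 100% = 60 µM reference IDE inhibitor Ii1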
HEK cytotox – HEK cell cytotoxicity, counter-screen for IDE inhibitors | inhibition, % at 5.59 µM | 1,200 compounds, 28% hits | shares compounds with IDE cell inh | HEK293 cytotoxicity, ATP luminescence; in the data active means inhibition above about 22%;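 further: 0% = vehicle wells and 100% = reference cytotoxic drug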
Numbers without * were called inactive; . = no result given.

SMILES	PfM18AAP inh	IDE act	PolyA inh	IDE cell inh	ALR inh	CaV13 ICDI inh	IDE cell inh cf	HEK cytotox
COc1cc(/C=C2\SC(=S)N(NC(=O)c3ccc(O)cc3)C2=O)ccc1O	9	-85	52	85*	99*	-34	150*	10
O=C1Nc2ccccc2/C1=C/c1cnc(-c2ccccc2)[nH]1	-8	-32	-14	32*	35	-13	30*	9
CCC/C(C#Cc1ccc(N(C)C)cc1)=C1/c2ccccc2C(=O)N1c1ccccc1	.	-8	.	22*	-1	-30	16	26*
CCNC(=O)N1CCN(c2ccc(N3CCN(C(=O)NCC)[C@H](C)C3)c(C)c2)[C@@H](C)C1	.	.	.	.	.	-8	.	.
O=C(NNc1cccc(Cl)n1)C(F)(F)F	27	0	9	7	47	-5	.	.
